Results filed as inconclusive are left out. Calls of active or inactive are those of the source. Unless noted, the call rests on the fitted dose curve; in most records, active means well fitted curve in the direction sought with a large enough effect in the repeat runs; inconclusive means weak or mixed curves; inactive means no such curve, though single readings can be large; an effect the other way counts as inactive or inconclusive.
Experiments:
[1] = qHTS assay to identify small molecule agonists of the peroxisome proliferator-activated receptor delta (PPARd) signaling pathway - cell viability counter screen (AID 743211); further: nearly all actives have a fitted effect of over 55% in size
In short: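 Viability was measured as CellTiter-Glo luminescence (30 min, room temperature) in the same wells as the beta-lactamase readout. GeneBLAzer PPARd UAS-bla HEK293H cells received compound after 5 h plating and were incubated 17 h at 37 C.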

[2] = qHTS assay to identify small molecule antagonists of the peroxisome proliferator-activated receptor delta (PPARd) signaling pathway - cell viability counter screen (AID 743213); further: nearly all actives have a fitted effect of over 50% in size
In short: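 PPARd-bla HEK293H cells were treated with compounds plus agonist L165041 (300 nM final) for 17 h at 37 C. Viability was then read in the same wells by CellTiter-Glo luminescence after 30 min at room temperature.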

[3] = biological target: Bile acid receptor (Homo sapiens) (UniProt Q96RI1); assay: qHTS assay to identify small molecule antagonists of the farnesoid-X-receptor (FXR) signaling pathway (AID 743217; active means well fitted inhibition curve with a large enough effect in the signal ratio in the repeat runs, not every such curve was filed as active; the % refers to the signal ratio)
Bile acid receptor (Homo sapiens), sequence (Q96RI1 whole entry, looked up): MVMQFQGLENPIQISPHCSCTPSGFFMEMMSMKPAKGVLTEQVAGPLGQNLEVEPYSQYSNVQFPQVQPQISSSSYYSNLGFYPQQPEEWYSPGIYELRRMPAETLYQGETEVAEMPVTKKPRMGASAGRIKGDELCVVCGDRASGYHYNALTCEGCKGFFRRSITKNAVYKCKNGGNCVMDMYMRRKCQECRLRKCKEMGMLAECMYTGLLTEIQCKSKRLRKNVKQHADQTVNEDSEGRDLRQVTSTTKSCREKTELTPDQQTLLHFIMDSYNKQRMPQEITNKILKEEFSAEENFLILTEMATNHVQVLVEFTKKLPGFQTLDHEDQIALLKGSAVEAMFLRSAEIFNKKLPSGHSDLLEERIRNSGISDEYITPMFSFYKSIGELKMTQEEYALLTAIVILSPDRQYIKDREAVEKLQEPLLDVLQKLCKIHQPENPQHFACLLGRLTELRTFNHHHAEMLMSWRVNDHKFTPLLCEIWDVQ
In short: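 Screen of the Tox21 10K library in quantitative HTS format using FXR-UAS-bla HEK 293T reporter cells. Agonist chenodeoxycholic acid, 50 uM final, added with compounds; 16 h incubation at 37 °C; beta-lactamase FRET fluorescence measured.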

[4] = qHTS assay to identify small molecule agonists of the farnesoid-X-receptor (FXR) signaling pathway - cell viability counter screen (AID 743218); further: nearly all actives have a fitted effect of over 45% in size
In short: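 Viability of FXR-bla HEK 293T cells is measured by ATP-based CellTiter-Glo luminescence following 16 h compound treatment at 37 C and a prior 2 h room-temperature beta-lactamase substrate step.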

[5] = biological target: Bile acid receptor (Homo sapiens) (UniProt Q96RI1); assay: qHTS assay to identify small molecule agonists of the farnesoid-X-receptor (FXR) signaling pathway (AID 743220; active means well fitted activation curve with a large enough effect in the signal ratio in the repeat runs, not every such curve was filed as active; the % refers to the signal ratio)
In short: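 FXR-UAS-bla HEK 293T cells carrying a UAS-driven beta-lactamase reporter were plated for 5 h at 37C/5% CO2, then exposed to DMSO-dissolved Tox21 10K compounds for 16 h at 37C. A LiveBLAzer B/G FRET substrate was loaded for 2 h at room temperature before fluorescence reading.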

[6] = qHTS assay to identify small molecule antagonists of the farnesoid-X-receptor (FXR) signaling pathway - cell viability counter screen (AID 743221; active means well fitted cell-killing curve with a large enough effect in the repeat runs, not every such curve was filed as active; further: nearly all actives have a fitted effect of over 50% in size)
In short: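 Cytotoxicity counter screen run in the FXR-bla reporter wells: HEK 293T cells exposed to compound with 50 uM (final) chenodeoxycholic acid for 16 h, 37 C, then viability measured by CellTiter-Glo luminescence after 30 min, room temperature.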

[7] = qHTS assay to identify small molecule agonists of the vitamin D receptor (VDR) signaling pathway - cell viability counter screen (AID 743224); further: series mostly up to about 63 µM; nearly all actives have a fitted effect of over 50% in size
In short: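 Compounds were pin-transferred onto VDR-bla cells plated 4 h earlier; following 16 h incubation at 37C, cell viability was quantified by CellTiter-Glo luminescence after 30 min at room temperature.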

[8] = qHTS assay to identify small molecule antagonists of the vitamin D receptor (VDR) signaling pathway - cell viability counter screen (AID 743225); further: nearly all actives have a fitted effect of over 50% in size
In short: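 Cytotoxicity counter screen read by CellTiter-Glo luminescence (30 min, room temperature) in the same wells as the VDR-bla antagonist readout. HEK 293T VDR-UAS-bla cells had 16 h at 37C with compound and 3 nM (final) 1-alpha,25-dihydroxyvitamin D3, then 2 h with FRET substrate.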

[9] = qHTS assay to identify small molecule agonists of the NFkB signaling pathway (AID 1159509; active means well fitted curve in the direction sought with a large enough effect in the signal ratio in the repeat runs, not every such curve was filed as active; the % refers to the signal ratio; further: series mostly up to about 61 µM)
In short: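 Agonist activity was read as beta-lactamase-driven FRET change (460 and 530 nm emission, 405 nm excitation) following 1.5 hr substrate loading at room temperature. Beforehand, ME-180 NFkB-bla reporter cells were treated with compounds for 5 hr at 37 C.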

[10] = qHTS assay to identify small molecule agonists of the NFkB signaling pathway - cell viability counter screen (AID 1159515; calls by dose curve; further: series mostly up to about 61 µM; nearly all actives have a fitted effect of over 55% in size)
In short: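 Parallel cytotoxicity counter screen in ME-180 cells carrying an NFkB-response-element beta-lactamase reporter, 2,000 cells/well. Compound exposure lasted 5 hr at 37 C, 5% CO2. Cell viability was quantified by CellTiter-Glo luminescence.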

[11] = qHTS assay to identify small molecule agonists of the endoplasmic reticulum stress response signaling pathway (AID 1159516; active means well fitted activation curve with a large enough effect in the signal ratio in the repeat runs, not every such curve was filed as active; the % refers to the signal ratio)
In short: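 Using a HeLa line with an ESRE-driven beta-lactamase gene, agonist activity was measured by FRET substrate fluorescence (460 and 530 nm emission) after cells were treated with compounds for 5 hr at 37 C and 5% CO2.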

[12] = qHTS assay to identify small molecule agonists of the endoplasmic reticulum stress response signaling pathway - cell viability counter screen (AID 1159517; calls by dose curve)
In short: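 In parallel with the ESRE reporter read, cytotoxicity was scored by CellTiter-Glo luminescence (30 min, room temperature) on HeLa ESRE-bla cells dosed for 5 hr.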

[13] = qHTS assay to identify small molecule antagonists of the retinoid-related orphan receptor gamma (ROR-gamma) signaling pathway - cell viability counter screen (AID 1159520); further: nearly all actives have a fitted effect of over 50% in size
In short: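 Tet-on ROR gamma CHO cells were given compounds for 2 hr, then doxycycline hyclate at 1 uM final, and incubated 16 hr at 37 C. Viability was measured as ATP content by CellTiter-Glo luminescence.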

[14] = qHTS assay to identify small molecule agonists of the AP-1 signaling pathway - cell viability counter screen (AID 1159525; calls by dose curve; further: nearly all actives have a fitted effect of over 55% in size)
In short: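 Same-well cytotoxicity counter screen of the Tox21 10K library in ME-180 cells. The readout is ATP-dependent luminescence after 5 h compound treatment. Data are normalised to DMSO and tetra n-octyl ammonium bromide controls.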

[15] = qHTS assay to identify small molecule agonists of the AP-1 signaling pathway (AID 1159526; calls by dose curve)
[16] = biological target: Peroxisome proliferator-activated receptor delta (Homo sapiens) (UniProt Q03181); assay: qHTS assay to identify small molecule agonists of the peroxisome proliferator-activated receptor delta (PPARd) signaling pathway (AID 743212; calls by dose curve)
Peroxisome proliferator-activated receptor delta (Homo sapiens), sequence (Q03181 whole entry, looked up): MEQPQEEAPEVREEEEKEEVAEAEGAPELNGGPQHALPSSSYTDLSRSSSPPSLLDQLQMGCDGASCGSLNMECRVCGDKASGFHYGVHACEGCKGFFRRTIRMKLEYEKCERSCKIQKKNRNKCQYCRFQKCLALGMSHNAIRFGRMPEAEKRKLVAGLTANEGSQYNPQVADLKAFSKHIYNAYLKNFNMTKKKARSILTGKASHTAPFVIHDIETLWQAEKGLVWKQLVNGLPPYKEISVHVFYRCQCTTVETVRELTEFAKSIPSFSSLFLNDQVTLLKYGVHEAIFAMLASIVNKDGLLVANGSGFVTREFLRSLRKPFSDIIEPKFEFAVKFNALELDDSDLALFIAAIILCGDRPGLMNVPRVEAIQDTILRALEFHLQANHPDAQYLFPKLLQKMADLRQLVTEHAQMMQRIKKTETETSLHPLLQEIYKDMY
In short: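 Tox21 library screened in GeneBLAzer PPARd UAS-bla HEK293H cells. After compound treatment at 37 C, a FRET-based beta-lactamase substrate was applied for 2 h and fluorescence recorded.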

[17] = biological target: Peroxisome proliferator-activated receptor delta (Homo sapiens) (UniProt Q03181); assay: qHTS assay to identify small molecule antagonists of the peroxisome proliferator-activated receptor delta (PPARd) signaling pathway (AID 743215; active means well fitted inhibition curve with a large enough effect in the signal ratio in the repeat runs, not every such curve was filed as active; the % refers to the signal ratio;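 further: cells stimulated with agonist L165041 at 300 nM final during compound exposure; series mostly up to about 62 µM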)
In short: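 Plated HEK293H PPARd-bla cells rested 5 h at 37 C and 5% CO2. Compound, then agonist L165041 at 300 nM final, was added; 17 h at 37 C followed. Substrate loading, 2 h room temperature, fluorescence measured.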

[18] = biological target: Vitamin D3 receptor (Homo sapiens) (UniProt P11473); assay: qHTS assay to identify small molecule agonists of the vitamin D receptor (VDR) signaling pathway (AID 743222; calls by dose curve)
Vitamin D3 receptor (Homo sapiens), sequence (P11473 whole entry, looked up): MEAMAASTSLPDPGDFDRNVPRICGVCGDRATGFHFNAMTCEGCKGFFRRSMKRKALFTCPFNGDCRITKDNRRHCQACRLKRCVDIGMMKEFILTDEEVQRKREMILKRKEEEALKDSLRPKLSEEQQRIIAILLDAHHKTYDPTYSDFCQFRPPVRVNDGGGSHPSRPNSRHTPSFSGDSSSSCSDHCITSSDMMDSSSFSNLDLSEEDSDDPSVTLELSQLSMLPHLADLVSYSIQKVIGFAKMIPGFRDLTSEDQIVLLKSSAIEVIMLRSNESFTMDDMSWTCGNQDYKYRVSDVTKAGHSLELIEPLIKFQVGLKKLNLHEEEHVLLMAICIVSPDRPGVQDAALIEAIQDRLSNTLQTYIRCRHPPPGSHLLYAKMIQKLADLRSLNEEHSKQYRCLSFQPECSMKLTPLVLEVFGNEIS
In short: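 Fluorescence from cleaved LiveBLAzer B/G FRET substrate served as readout. VDR-bla cells had been treated 16 h at 37C with test compounds in DMSO, following a 4 h settling period, and substrate was loaded for 2 h at RT.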

[19] = biological target: Vitamin D3 receptor (Homo sapiens) (UniProt P11473); assay: qHTS assay to identify small molecule antagonists of the vitamin D receptor (VDR) signaling pathway (AID 743223; active means well fitted inhibition curve with a large enough effect in the signal ratio in the repeat runs, not every such curve was filed as active; the % refers to the signal ratio)
In short: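 Antagonist mode: compound added to VDR-bla cells alongside agonist 1alpha,25-dihydroxyvitamin D3 (3 nM final), incubation 16 h at 37C. Read-out is LiveBLAzer FRET fluorescence, 2 h at room temperature.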

[20] = biological target: Nuclear receptor ROR-gamma (Homo sapiens) (UniProt P51449); assay: qHTS assay to identify small molecule antagonists of the retinoid-related orphan receptor gamma (ROR-gamma) signaling pathway (AID 1159521)
In short: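 Antagonist read-out: drop in luminescence (ONE-Glo) from an RORE-LUC reporter in CHO cells with doxycycline-inducible ROR-gamma; 2 hr compound pretreatment, 1 uM doxycycline, 16 hr incubation at 37 C.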

Measured: Potency

CCCCCCC
not listed: [16] | [17] | [18] | [19] | [20]
inactive: all other assays above

COC(=O)/C=C(/C)N
not listed: [12] | [20]
inactive: all other assays above

CCCCCCn1c(=O)c2c(ncn2C)n(C)c1=O
not listed: [3] | [5] | [16] | [17] | [18] | [19] | [20]
inactive: all other assays above

Nc1ccc2ccccc2c1S(=O)(=O)O
not listed: [3] | [5] | [12] | [15] | [16]
inactive: all other assays above

CCCCCOc1ccc(C2SC(=O)NC2=O)cc1OCC (stereo not given)
inactive: [1] | [2] | [4] | [6] | [19] | [9] | [10] | [11] | [13] | [20] | [15]

CCCCCCCCCCCCCCCCOP(=O)([O-])OCC[N+](C)(C)C
not listed: [2] | [3] | [4] | [5] | [8] | [12] | [15] | [18]
inactive: all other assays above

CCCCCCOc1ccc(N)cc1
not listed: [3] | [4] | [7] | [12] | [15] | [16] | [17]
inactive: all other assays above

CN(CC1(C)CCCO1)S(=O)(=O)c1ccc(Cl)c(S(N)(=O)=O)c1 (stereo not given)
not listed: [12] | [18] | [19] | [20]
inactive: all other assays above

COc1ccccc1OCC(O)COC(N)=O (stereo not given)
not listed: [3] | [5] | [12] | [14] | [15] | [18] | [19]
inactive: all other assays above

C1CCOC1
not listed: [3] | [8] | [16] | [17] | [20]
inactive: all other assays above

CCCCCCCCCC/C=C/C#N
not listed: [12] | [20]
inactive: all other assays above

CCCCC(CC)COC(=O)COc1cc(Cl)c(Cl)cc1Cl (stereo not given)
not listed: [12] | [18] | [19] | [20]
inactive: all other assays above

OCCN(CCO)CCN(CCO)CCO
not listed: [3] | [5] | [16] | [17] | [20]
inactive: all other assays above

— PubChem BioAssay (Tox21)
